Data reported in PubChem BioAssay (EPA / NIEHS).
Calls of active or inactive are those of the source. Rule for the calls: active = hit-call score of the fitted dose curve at least 0.9, where 1 is the maximum; inactive = score below 0.9.

Columns and labels:
Settings in all cases: mRNA level, 48 h; actives raise or lower the signal
CYP2E1 (gene 1571) = test: LTEA_HepaRG_CYP2E1: Life Technologies and Expression Analysis (LTEA) Assay for CYP2E1 using HepaRG (AID 2283485)
Procedure, shortened: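 Human liver line HepaRG, plated 48 h, then serum-free induction medium + chemical x 48 h; 8-pt CRC from 100 uM, half-log, 0.5% DMSO, n=2. Readout: CYP2E1 mRNA qRT-PCR vs ACTB/GAPDH/POLR2A; bidirectional fit vs DMSO.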

CYP4A11 (gene 1579) = test: LTEA_HepaRG_CYP4A11: Life Technologies and Expression Analysis (LTEA) Assay for CYP4A11 using HepaRG (AID 2283486)
Procedure, shortened: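 HepaRG, 48 h chem exposure, 8 conc (100 uM top, half-log), 0.5% DMSO vehicle; qRT-PCR readout, housekeeping-gene normalized; bidirectional curve fit vs DMSO baseline.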

[1] = read-out: Cytochrome P450 3A4 (Homo sapiens) (UniProt P08684); test: LTEA_HepaRG_CYP3A4: Life Technologies and Expression Analysis (LTEA) Assay for CYP3A4 using HepaRG (AID 2283487)
Procedure, shortened: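 In a human hepatic line (HepaRG), duplicate wells were treated 48 h with up to 100 uM chemical in half-log dilutions. Endpoint: CYP3A4 mRNA induction or loss relative to 0.5% DMSO vehicle, by qRT-PCR.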

[2] = read-out: DNA damage-inducible transcript 3 (DDIT3), DDIT3 (gene 1649); test: LTEA_HepaRG_DDIT3: Life Technologies and Expression Analysis (LTEA) Assay for DNA damage-inducible transcript 3 (DDIT3) using HepaRG (AID 2283488)
Procedure, shortened: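 HepaRG plated 48 h, switched to serum-free induction medium, dosed 48 h (100 uM top, half-log, 8 pts, 0.5% DMSO, n=2); RNA isolated; DDIT3 by qRT-PCR; bidirectional curve fit vs DMSO.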

[3] = read-out: Pro-epidermal growth factor (Homo sapiens) (UniProt P01133); test: LTEA_HepaRG_EGF: Life Technologies and Expression Analysis (LTEA) Assay for Epidermal growth factor (EGF) using HepaRG (AID 2283489)
Procedure, shortened: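 HepaRG, 48 h dosing, 100 uM top, half-log x8, 0.5% DMSO. Readout: TaqMan qRT-PCR (Fluidigm array), housekeeping-normalized. Gain or loss of signal fit vs DMSO.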

[4] = read-out: Early growth response protein 1 (EGR1) transcription factor, EGR1 (gene 1958); test: LTEA_HepaRG_EGR1: Life Technologies and Expression Analysis (LTEA) Assay for Early growth response protein 1 (EGR1) transcription factor using HepaRG (AID 2283490)
Procedure, shortened: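 Differentiated human HepaRG cells in serum-free induction medium were exposed in duplicate for 48 h to eight concentrations (top 100 uM, half-log steps) in 0.5% DMSO. EGR1 mRNA was quantified by qRT-PCR, normalized to ACTB, GAPDH and POLR2A, and fitted bidirectionally versus DMSO.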

[5] = read-out: Ezrin (EZR), EZR (gene 7430); test: LTEA_HepaRG_EZR: Life Technologies and Expression Analysis (LTEA) Assay for Ezrin (EZR) using HepaRG (AID 2283491)
Procedure, shortened: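 Gain or loss of EZR mRNA is scored relative to 0.5% DMSO in human HepaRG cultures treated 48 h with test chemicals in duplicate, eight half-log concentrations from 100 uM.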

[6] = read-out: Cytochrome P450 3A7 (Homo sapiens) (UniProt P24462); test: LTEA_HepaRG_CYP3A7: Life Technologies and Expression Analysis (LTEA) Assay for CYP3A7 using HepaRG (AID 2283492)
Procedure, shortened: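 Human HepaRG liver cells, 48 h post-plating, switched to serum-free induction medium and exposed in duplicate for 48 h. Dosing: 100 uM top, half-log dilutions, 8 points, 0.5% DMSO vehicle. Read-out: CYP3A7 mRNA, gain or loss fitted against DMSO baseline.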

CYP3A5 (gene 1577) = test: LTEA_HepaRG_CYP3A5: Life Technologies and Expression Analysis (LTEA) Assay for CYP3A5 using HepaRG (AID 2283493)
Procedure, shortened: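 HepaRG plated 48 h, switched to serum-free induction medium, chemicals added 48 h (max 100 uM, half-log, 0.5% DMSO). RNA isolated; CYP3A5 by TaqMan qRT-PCR. Gain/loss vs DMSO.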

[7] = read-out: Fatty Acid-Binding Protein 1 (FABP1), FABP1 (gene 2168); test: LTEA_HepaRG_FABP1: Life Technologies and Expression Analysis (LTEA) Assay for Fatty Acid-Binding Protein 1 (FABP1) using HepaRG (AID 2283494)
Procedure, shortened: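 Differentiated human HepaRG cells were exposed in duplicate for 48 h in serum-free induction medium to 8-point half-log concentration series topping at 100 uM in 0.5% DMSO. FABP1 mRNA measured by TaqMan qRT-PCR, normalized to ACTB/GAPDH/POLR2A; bidirectional fit versus DMSO.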

[8] = read-out: Cytochrome P450 4A22 (Homo sapiens) (UniProt Q5TCH4); test: LTEA_HepaRG_CYP4A22: Life Technologies and Expression Analysis (LTEA) Assay for Cytochrome P450 4A22 (CYP4A22) using HepaRG (AID 2283495)
Procedure, shortened: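 Readout is CYP4A22 transcript induction or loss, quantified by qRT-PCR and normalized to ACTB, GAPDH and POLR2A. Human HepaRG cells receive test chemicals for 48 h at eight half-log concentrations from 100 uM in 0.5% DMSO.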

[9] = read-out: Cytochrome P450 7A1 (Homo sapiens) (UniProt P22680); test: LTEA_HepaRG_CYP7A1: Life Technologies and Expression Analysis (LTEA) Assay for Cytochrome P450 7A1 (CYP7A1) using HepaRG (AID 2283496)
Procedure, shortened: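 HepaRG cells plated 48 h, then switched to serum-free induction medium and exposed in duplicate for 48 h to 8-point half-log series from 100 uM in 0.5% DMSO. CYP7A1 mRNA by qRT-PCR (TaqMan), normalized to ACTB/GAPDH/POLR2A; bidirectional fit versus DMSO.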

[10] = read-out: Glutathione S-Transferase (GSTA2), GSTA2 (gene 2939); test: LTEA_HepaRG_GSTA2: Life Technologies and Expression Analysis (LTEA) Assay for Glutathione S-Transferase (GSTA2) using HepaRG (AID 2283497)
Procedure, shortened: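 Human HepaRG cells, plated 48 h, then exposed in serum-free induction medium for 48 h to eight half-log concentrations up to 100 uM in 0.5% DMSO, duplicate. GSTA2 mRNA by qRT-PCR, normalized to ACTB/GAPDH/POLR2A; bidirectional fit versus DMSO.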

[11] = read-out: Glutamate-cysteine ligase catalytic (GCLC), GCLC (gene 2729); test: LTEA_HepaRG_GCLC: Life Technologies and Expression Analysis (LTEA) Assay for Glutamate-cysteine ligase catalytic (GCLC) using HepaRG (AID 2283498)
Procedure, shortened: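 Differentiated human HepaRG cells, plated 48 h then switched to serum-free induction medium, were exposed in duplicate for 48 h to 8 half-log concentrations topping at 100 uM in 0.5% DMSO. GCLC mRNA was quantified by qRT-PCR against ACTB, GAPDH and POLR2A.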

[12] = read-out: growth arrest and DNA damage 45 (GADD45G), GADD45G (gene 10912); test: LTEA_HepaRG_GADD45G: Life Technologies and Expression Analysis (LTEA) Assay for growth arrest and DNA damage 45 (GADD45G) using HepaRG (AID 2283499)
Procedure, shortened: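 Gain or loss of GADD45G mRNA, quantified by TaqMan qRT-PCR against three housekeeping genes, is fitted in both directions relative to 0.5% DMSO. Human HepaRG cultures receive test chemical for 48 h at up to 100 uM.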

[13] = read-out: Glutamate-cysteine ligase regulatory (GCLM), GCLM (gene 2730); test: LTEA_HepaRG_GCLM: Life Technologies and Expression Analysis (LTEA) Assay for Glutamate-cysteine ligase regulatory (GCLM) using HepaRG (AID 2283500)
Procedure, shortened: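 Cells were plated, cultured 48 h, switched to serum-free induction medium, then dosed in duplicate for 48 h at eight half-log concentrations up to 100 uM. RNA was then profiled by qRT-PCR; gain or loss versus DMSO was fitted.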

[14] = read-out: Glutathione S-transferase M3 (GSTM3), GSTM3 (gene 2947); test: LTEA_HepaRG_GSTM3: Life Technologies and Expression Analysis (LTEA) Assay for Glutathione S-transferase M3 (GSTM3) using HepaRG (AID 2283501)
Procedure, shortened: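 HepaRG, plated 48 h, then serum-free induction medium; test chemical 48 h, duplicate; 100 uM top, half-log x8, 0.5% DMSO. Read-out: GSTM3 mRNA (TaqMan qRT-PCR, Fluidigm array). Bidirectional fit vs DMSO.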

[15] = read-out: Heat shock 70 kDa protein 1 (HSPA1A), gene 3303; test: LTEA_HepaRG_HSPA1A: Life Technologies and Expression Analysis (LTEA) Assay for Heat shock 70 kDa protein 1 (HSPA1A) using HepaRG (AID 2283502)
Procedure, shortened: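 Readout is HSPA1A transcript level by microfluidic qRT-PCR, normalized to three housekeeping genes and analysed for gain or loss of signal relative to 0.5% DMSO. Human HepaRG cultures received test chemicals for 48 h at up to 100 uM.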

[16] = read-out: Hypoxia-inducible factor 1-alpha (Homo sapiens) (UniProt Q16665); test: LTEA_HepaRG_HIF1A: Life Technologies and Expression Analysis (LTEA) Assay for Hypoxia-inducible factor 1 (HIF1A) Trancription factor using HepaRG (AID 2283503)
Procedure, shortened: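 Differentiated HepaRG cells in serum-free induction medium exposed 48 h, in duplicate, to 8-point half-log series from 100 uM in 0.5% DMSO. HIF1A mRNA measured by TaqMan qRT-PCR, normalized to ACTB/GAPDH/POLR2A, fitted bidirectionally versus DMSO.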

[17] = read-out: 3-Hydroxy-3-Methylglutaryl-CoA Synthase 2 (HMGCS2), HMGCS2 (gene 3158); test: LTEA_HepaRG_HMGCS2: Life Technologies and Expression Analysis (LTEA) Assay for 3-Hydroxy-3-Methylglutaryl-CoA Synthase 2 (HMGCS2) using HepaRG (AID 2283504)
Procedure, shortened: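 HepaRG, plated 48 h then switched to serum-free induction media; cmpd 8-pt, max 100 uM, 1/2-log, 0.5% DMSO, n=2, 48 h. HMGCS2 mRNA by Fluidigm TaqMan qRT-PCR, ACTB/GAPDH/POLR2A norm; bidirectional fit vs DMSO.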

Measured: AC50

Sequence of Cytochrome P450 3A7 (Homo sapiens) (P24462 whole entry, looked up): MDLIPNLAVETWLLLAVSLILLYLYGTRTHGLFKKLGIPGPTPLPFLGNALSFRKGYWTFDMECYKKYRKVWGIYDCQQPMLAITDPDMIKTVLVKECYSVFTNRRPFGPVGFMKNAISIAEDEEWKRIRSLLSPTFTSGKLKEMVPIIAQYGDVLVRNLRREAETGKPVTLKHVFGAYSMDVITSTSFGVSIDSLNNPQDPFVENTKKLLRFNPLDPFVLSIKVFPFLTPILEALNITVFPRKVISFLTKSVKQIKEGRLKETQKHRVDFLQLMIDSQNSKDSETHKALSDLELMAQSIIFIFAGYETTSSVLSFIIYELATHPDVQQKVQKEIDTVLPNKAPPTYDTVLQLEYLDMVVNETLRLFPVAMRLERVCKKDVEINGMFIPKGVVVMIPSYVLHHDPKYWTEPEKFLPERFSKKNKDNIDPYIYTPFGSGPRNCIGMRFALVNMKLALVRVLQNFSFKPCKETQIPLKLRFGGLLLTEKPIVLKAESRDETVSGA
Sequence of Cytochrome P450 3A4 (Homo sapiens) (P08684 whole entry, looked up): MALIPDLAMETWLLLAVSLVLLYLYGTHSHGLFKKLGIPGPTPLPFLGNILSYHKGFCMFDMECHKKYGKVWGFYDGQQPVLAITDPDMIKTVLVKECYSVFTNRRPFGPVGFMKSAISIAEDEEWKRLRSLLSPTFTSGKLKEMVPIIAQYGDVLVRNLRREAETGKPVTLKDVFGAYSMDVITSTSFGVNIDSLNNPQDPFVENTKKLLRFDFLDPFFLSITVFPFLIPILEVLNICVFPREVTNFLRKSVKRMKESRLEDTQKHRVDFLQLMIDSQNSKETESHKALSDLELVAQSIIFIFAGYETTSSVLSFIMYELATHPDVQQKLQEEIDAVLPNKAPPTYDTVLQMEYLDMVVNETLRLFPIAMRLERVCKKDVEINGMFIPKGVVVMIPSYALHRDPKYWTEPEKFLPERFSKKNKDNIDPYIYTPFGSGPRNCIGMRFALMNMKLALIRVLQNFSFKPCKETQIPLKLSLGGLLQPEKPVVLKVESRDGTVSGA
Sequence of Hypoxia-inducible factor 1-alpha (Homo sapiens) (Q16665 whole entry, looked up): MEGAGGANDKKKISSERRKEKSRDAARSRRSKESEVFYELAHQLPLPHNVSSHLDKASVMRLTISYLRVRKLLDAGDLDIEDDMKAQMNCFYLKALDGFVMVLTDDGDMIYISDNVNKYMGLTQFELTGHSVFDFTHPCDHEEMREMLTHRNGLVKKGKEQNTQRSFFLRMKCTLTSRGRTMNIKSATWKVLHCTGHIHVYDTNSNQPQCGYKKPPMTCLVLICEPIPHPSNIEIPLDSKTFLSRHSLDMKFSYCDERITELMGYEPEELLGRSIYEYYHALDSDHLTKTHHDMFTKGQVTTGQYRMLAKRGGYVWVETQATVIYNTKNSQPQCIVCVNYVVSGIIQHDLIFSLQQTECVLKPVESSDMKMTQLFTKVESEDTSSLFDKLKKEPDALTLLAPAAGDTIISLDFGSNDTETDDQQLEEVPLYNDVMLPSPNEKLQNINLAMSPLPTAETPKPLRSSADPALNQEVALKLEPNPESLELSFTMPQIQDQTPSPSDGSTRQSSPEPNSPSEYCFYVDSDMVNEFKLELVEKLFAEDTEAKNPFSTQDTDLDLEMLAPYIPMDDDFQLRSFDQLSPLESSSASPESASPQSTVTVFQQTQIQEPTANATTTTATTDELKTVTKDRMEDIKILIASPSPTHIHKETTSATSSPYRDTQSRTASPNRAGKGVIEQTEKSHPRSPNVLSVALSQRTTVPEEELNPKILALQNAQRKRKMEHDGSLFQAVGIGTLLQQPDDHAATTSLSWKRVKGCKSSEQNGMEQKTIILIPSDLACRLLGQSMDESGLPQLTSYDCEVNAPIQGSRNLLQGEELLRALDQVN

CC(=O)OC[C@H]1O[C@@](COC(C)=O)(O[C@H]2O[C@H](COC(C)=O)[C@@H](OC(C)=O)[C@H](OC(C)=O)[C@H]2OC(C)=O)[C@@H](OC(C)=O)[C@@H]1OC(C)=O
inactive: all assays above

CC(C)=CCCC(C)=CC=O
inactive: all assays above

CCN(C(=O)c1cc(C)cc(OC[C@H](C)Nc2ccncc2)c1)C(C)C
active: CYP2E1 (gene 1571) 27.9 µM | CYP4A11 (gene 1579) 33.8 µM | [1] 8.63 µM | [2] 48 µM | [6] 8.43 µM | [7] 2.25 µM | [8] 33.8 µM | [9] 50.5 µM | [12] 33.8 µM | [17] 33.8 µM
inactive: [3] | [4] | [5] | CYP3A5 (gene 1577) | [10] | [11] | [13] | [14] | [15] | [16]

CCOc1cccc(-n2cc(C(=O)N3CCN(c4cc(C(=O)O)c5ccccc5c4)CC3)nc2-c2ccc(C)cc2)c1
inactive: [5] | [6] | [14]
active: CYP2E1 (gene 1571) 14.7 µM | CYP4A11 (gene 1579) 28.9 µM | [1] 31.1 µM | [2] 12.4 µM | [3] 88 µM | [4] 83.7 µM | CYP3A5 (gene 1577) 80.5 µM | [7] 30.2 µM | [8] 29.8 µM | [9] 33.6 µM | [10] 32.3 µM | [11] 79.2 µM | [12] 13.1 µM | [13] 11.5 µM | [15] 86.5 µM | [16] 75 µM | [17] 33.7 µM

COc1cccc(-c2ccc(/C=C\CN3CCCCCC3)cc2Cl)c1
inactive: [3] | [11]
active: CYP2E1 (gene 1571) 61.8 µM | CYP4A11 (gene 1579) 85.4 µM | [1] 76.3 µM | [2] 79.4 µM | [4] 72.7 µM | [5] 45.2 µM | [6] 81.9 µM | CYP3A5 (gene 1577) 8.98 µM | [7] 84.1 µM | [8] 84.4 µM | [9] 69.2 µM | [10] 71 µM | [12] 45.2 µM | [13] 68.7 µM | [14] 79.1 µM | [15] 67.9 µM | [16] 83 µM | [17] 83.9 µM

CC(=O)c1ccc2c(c1)[C@H](NC(=O)c1ccc(F)cc1)[C@@H](O)C(C)(C)O2
active: [1] 18 µM | [6] 34.2 µM
not listed: [17]
inactive: all other assays above

CC(C)=CCCC(C)CCO (centres undefined)
inactive: all assays above

CNCc1ccc(NC(=O)c2c[nH]c3c2C(=O)CCC3)cc1
inactive: all assays above

CCOC(=O)CC(CC(=O)OCC)(OC(C)=O)C(=O)OCC
inactive: all assays above

CCOC(=O)COc1ccc2c(c1)CC(NCC(O)c1cccc(Cl)c1)CC2 (centres undefined)
active: [7] 45.8 µM
inactive: all other assays above

CCn1nc(Cc2ccccc2)cc1C1CCN(C[C@H]2C[C@H](N(C)[C@@H](C(=O)O)C(C)C)C[C@@H]2c2cccc(F)c2)CC1
active: CYP2E1 (gene 1571) 20.4 µM | CYP4A11 (gene 1579) 50 µM | [2] 50 µM | [8] 43.5 µM | [9] 13.4 µM | [10] 50 µM | [12] 76.1 µM | [17] 50 µM
inactive: all other assays above

C=CCCCCCCCCC(=O)O
inactive: all assays above
